Source: publication PMC5540273 (PLoS ONE, 2017)

Tested on: DAPK1
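Also: kd values determined as follow-up on hits from a single-replicate KINOMEscan panel screen.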

Row | Compound | Kd [nM]
1 | Cl.Cl.c1ccc(-c2cc3ccncc3cc2OC2CCNCC2)cc1 [GSK1122999] | 300
2 | COc1ccc(-c2nc3n(c2-c2ccncc2)CCC3)cc1 [SKF-104493] | > 10000
3 | CC(=O)Nc1n[nH]c2ncc(-c3ccccc3)cc12 [SB-548492] | > 10000

Tested on: DAPK3

Row | Compound | Kd [nM]
4 | Cl.Cl.c1ccc(-c2cc3ccncc3cc2OC2CCNCC2)cc1 [GSK1122999] | 170
5 | O=C(c1ccc(-c2cc(-c3c[nH]nc3-c3ccccn3)ccn2)cc1)N1CCCC1 [GW792479] | > 10000
6 | Cn1cc(-c2ccc3c(c2)CCN3C(=O)Cc2cccc(C(F)(F)F)c2)c2c(N)ncnc21 [GSK2606414] | > 10000
7 | FC(F)(F)c1ccc(-c2cc(-c3c[nH]nc3-c3ccccn3)ccn2)cc1 [GW599550] | > 10000

Tested on: DDR1

Row | Compound | Kd [nM]
8 | O=C(Nc1ccccc1)Nc1ccc(Oc2ccc3nccn3n2)cc1 | 9.3
9 | COc1ccc(NC(=O)Nc2ccc(C)c(-c3ccc(C(=O)Nc4ccncc4)cc3)c2)cc1 [GSK1398475] | 860
10 | FC(F)(F)c1ccc(-c2nn3ncccc3c2-c2ccnc(Nc3cccc(C(F)(F)F)c3)n2)cc1 [GW828205] | > 10000
11 | COc1ccc(-c2oc3ncnc(N)c3c2-c2ccc(OC)cc2)cc1 [SB-589132] | 650
12 | Cc1ccc(NC(=O)c2cccc(C#N)c2)cc1-c1ccc(C(=O)Nc2ccncc2)cc1 [GSK1398463] | 22
13 | Cn1ccc2ncnc(Oc3ccc(NC(=O)Nc4cccnc4)c(Cl)c3)c21 | 57
14 | Fc1ccc(Nc2nccc(-c3c(-c4ccc(Cl)cc4)nn4ncccc34)n2)cc1F [GW829058] | 750
15 | Cn1cc(-c2ccc3c(c2)CCN3C(=O)Cc2cccc(C(F)(F)F)c2)c2c(N)ncnc21 [GSK2606414] | 280

Tested on: DDR2

Row | Compound | Kd [nM]
16 | O=C(Nc1ccccc1)Nc1ccc(Oc2ccc3nccn3n2)cc1 | 3
17 | Cc1ccc(NC(=O)c2cccc(C#N)c2)cc1-c1ccc(C(=O)Nc2ccncc2)cc1 [GSK1398463] | 140
18 | Cn1ccc2ncnc(Oc3ccc(NC(=O)Nc4cccnc4)c(Cl)c3)c21 | 76

Tested on: T1, DMPK2
T1 construct: gene CDC42BPG

Row | Compound | Kd [nM]
19 | CNc1nccc(-c2c(-c3ccc(F)cc3)ncn2CCCN2CCOCC2)n1 [SB-222516] | > 10000
20 | Clc1cccc(-c2nc(Nc3ccncc3)c3ccccc3n2)c1 [GW873004] | > 10000
21 | CCCc1ccc(S(=O)(=O)NC2CCN(c3ccnc(Nc4ccc(OC)cc4)n3)C2)cc1 (stereo not shown) [GSK1379737] | > 10000

Tested on: T2, DRAK1
T2 construct: gene STK17A

Row | Compound | Kd [nM]
22 | Fc1cccc(COc2ccc(Nc3ncnc4nn5ccccc5c34)cc2Cl)c1 [GW689066] | > 10000
23 | CC(C)(C)c1ccc(-n2cnc3c(N)ncnc32)cc1 [SKF-97263] | 450
24 | Nc1nc(-c2ccc3c(N)n[nH]c3c2)cc(N2CCCCC2)n1 [GSK2228768] | 110
25 | C[C@H]1CC[C@@H](C(=O)Nc2ccccc2)CN1c1cc(-c2ccc3c(N)n[nH]c3c2)nc(N)n1 [GSK2283293] | 11
